EBV LMP1 NFkB = inhibitors of Epstein-Barr LMP1-induced NF-kappaB reporter; inhibition, % at 12.5 µM; LMP1-induced NF-kappaB luciferase reporter cells, luminescence; 350,000 compounds, 0.69% hits; in the data active means inhibition above about 41%; inconclusive means no clear call, values can overlap the other calls;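 further: 0% = neutral control wells and 100% = reference inhibitor control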
Shn3 inh set2 = inhibitors of Schnurri-3 3'UTR reporter in osteoblasts; inhibition, % at 12.5 µM; 360,000 compounds, 0.52% hits; Clone20 osteoblast Shn3 3'UTR firefly luciferase, 24 h; AID 588674;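 active means mean inhibition of at least 75% with every replicate also reaching 75%; inconclusive means mean inhibition at least 75% but some replicate below; inactive means mean inhibition below 75%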;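 further: 0% = median of neutral control wells and 100% = pilot-screen positive control compound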
MITF TRPM1 inh = MITF TRPM1 promoter inhibition in SK-MEL-5 cells; SK-MEL-5 TRPM1 promoter luciferase, 24 h; inhibition, % at 12.5 µM; 330,000 compounds, 0.83% hits;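 active means mean inhibition across replicates of 60% or more, whatever share of single replicates reaches that level; inconclusive means some that reach 60%, reason not given; inactive means mean inhibition across replicates below 60%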
TWEAK-Fn14 inh = TWEAK-Fn14 signaling inhibition; TWEAK-stimulated Fn14 reporter cells, luciferase luminescence, 8 h; inhibition, % at 10 µM; 360,000 compounds, 2% hits; AID 1159606; in the data active means inhibition above about 50%
Peg3 prom inh = Peg3 promoter activity inhibition; HeLa PEG-Prom luciferase reporter, luminescence, overnight; inhibition, % at 20 µM; 360,000 compounds, 1.7% hits; AID 588405;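 active means inhibition of at least 50% at 20 µM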
TROY signal inh = TROY signaling inhibition. 360,000 compounds, 0.98% hits. inhibition, % at 10 µM. Q293 LMP1-TROYcd NF-kB luciferase reporter, 4 h;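 active means compounds whose plate-normalised and pattern-corrected inhibition of the luciferase reporter signal at the single screening dose is 50% or more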
* marks the source's active call; other numbers are inactive results; u = inconclusive; x = no result given; ! = not active in a repeat. Rows were chosen to be rich in hits. Some 4.1% of all compounds tested hit in one or more screens of this group.

SMILES	EBV LMP1 NFkB	Shn3 inh set2	MITF TRPM1 inh	TWEAK-Fn14 inh	Peg3 prom inh	TROY signal inh
CCSc1nnc([C@H](Cc2ccccc2)NC(=O)OC(C)(C)C)o1	4	-8	-14	-15	5	-13
CCOC(=O)c1cc2c(=O)n3cccc(C)c3nc2n(CC2CCCO2)c1=NC(C)=O (stereo unspecified)	5	4	-5	92*!	-1	-20
O=C(NCc1ccc(OC(F)(F)F)cc1)C1CC(c2c(Cl)cccc2Cl)=NO1 (stereo unspecified)	41*	13	x	-4	10	-4
CCn1cc(SCC(=O)NC2CCCC2)c2ccccc21	-8	-7	4	8	16	4
Cc1ccc2oc(-c3cccc(N)c3)nc2c1	-16	1	1	51*	-100	3
Cc1nn(C)cc1S(=O)(=O)Nc1ccc2c(c1)OCCO2	32	18	-10	77*	22	82*
CCOc1ccc(C(=O)/C=C/c2cc(OC)c(OC)c(OC)c2)cc1	6	-1	6	42	62*	29
c1ccc(-c2csc3ncnc(NCc4ccccn4)c23)cc1	19	75	33	65*	39	-14
N/C(=N\OC(=O)c1cccc([N+](=O)[O-])c1)c1ccccn1	12	-22	-8	23	-173	9
OC1CCCN(C(=S)NCc2ccccc2)C1 (stereo unspecified)	3	13	-14	6	5	7
COC(=O)N/N=C/c1c(C)c(C(=O)c2ccc(F)cc2)n2ccccc12	16	6	-9	10	23	15
CN(C)c1cc(Nc2ccc(O)cc2)c([N+](=O)[O-])c2nonc12	-3	12	-4	-25	-3	-8
COc1ccc(NC(=O)C(NC(=O)c2ccc(C)cc2)c2ccccc2)cc1 (stereo unspecified)	1	-9	-25	-12	-46	-33
O=C1CCCN1Cc1ccccc1	-9	9	9	8	-10	-10
O=C(c1ccc(Cl)cc1)N1CCN(CCOc2ccccc2)CC1	47*	13	4	10	9	12
O=C1NC(=S)N/C1=C/c1cccnc1	-1	14	-1	53*	-2	30
CCOc1cccc(CNc2nnnn2C)c1	79*	19	5	-15	-5	5
COc1cccc(C(=O)Nc2cccc(-c3nc4ncccc4o3)c2C)c1	2	-3	2	9	-76	27
COc1cccc(O)c1CN1CCC(C(=O)Nc2ccc(-c3cccc(C)c3)cc2)CC1	-13	11	34	30	106*	40
CC1CN(S(=O)(=O)c2ccc(C(=O)Nc3nc(-c4cc5ccccc5o4)cs3)cc2)CC(C)O1 (stereo unspecified)	21	87*	9	67*	32	37
CCOc1ccc(N(CC(=O)Nc2c(C)cccc2C)S(=O)(=O)c2c(C)[nH]c(=O)[nH]c2=O)cc1	1	-3	-1	80*	-8	12
CN(C)CCNC(=O)c1cccc2ccc(-c3ccc(-c4ccccc4)cc3)nc12	-2	-5	70*	-44	93*	-66
Cn1c(=O)c2cc(S(=O)(=O)Nc3cc(C(=O)O)cc(C(=O)O)c3)ccc2n(C)c1=O	7	5	9	-5	12	2
CC(C)CNC(=O)c1c(N)n(/N=C/c2ccccn2)c2nc3ccccc3nc12	-3	-5	3	11	54*	5
Cc1ccc(S(=O)(=O)N2CCC(C(=O)OCC(=O)NC3(C#N)CCCCC3)CC2)cc1C	1	16	2	-4	3	-3
SMILES	EBV LMP1 NFkB	Shn3 inh set2	MITF TRPM1 inh	TWEAK-Fn14 inh	Peg3 prom inh	TROY signal inh
O=C(NC1c2ccccc2Oc2ccccc21)c1ccc([N+](=O)[O-])cc1	-4	-12	-4	-36	10	-25
CC(C)(C)c1ccc(CC(=O)N2CCC2(C)C(=O)Nc2cccc3ccccc23)cc1 (stereo unspecified)	x	-18	x	10	16	8
O=C(Cc1csc(Nc2nc(=S)[nH]c3ccccc23)n1)N1CCN(c2cccc(C(F)(F)F)c2)CC1	-29	54	51	17	80*	19
CCOC(=O)C1(Cc2ccc(Cl)cc2)CCN(C(C)Cc2ccc(O)c(OC)c2)CC1 (stereo unspecified)	12	92*	5	34	9	27
O=C1NN(c2ccccc2)C(=O)/C1=C/c1ccc(Sc2ccc(Cl)cc2)o1	-7	17	1	63*	-17	-6
c1ccc(CNc2nc(NCc3ccccc3)c3sccc3n2)cc1	x	22	x	39	-5	58*
O=C(NCc1ccccc1Cl)[C@H]1CCCN1C(=O)[C@H]1CCCN1C(=O)c1cccc2ccccc12	x	x	x	12	x	-2
Cc1ccc(C(=O)Nc2ccccc2[N+](=O)[O-])cc1S(=O)(=O)N1CCOCC1	2	-2	16	1	31	-19
Nc1nc(CSC(=S)N2CCN(c3ccccc3)CC2)nc(Nc2ccc(F)cc2)n1	14	39	11	50*	9	6
COc1ccc(OCCCn2cc(/C=C3/C(=N)N4C=C(C)SC4=NC3=O)c3ccccc32)cc1	3	-52	3	14	51*	18
Cn1c(C(=O)N2CCCC(C(=O)c3ccc(C(F)(F)F)cc3)C2)cc(=O)n(C)c1=O (stereo unspecified)	-5	2	-7	-12	12	7
c1ccc(N2CCN(Cc3cnc(N4CCOCC4)s3)CC2)cc1	22	12	15	7	19	-3
CC(C)(C)C(=O)/C(=C/c1ccc(Cl)cc1)n1cncn1	-6	u	94*	77*	105*	20
COCCCN=Cc1c(-c2ccccc2)[nH]n(-c2nc3ccccc3s2)c1=O	-31	-4	-9	-9	-28	-30
O=C(CN1CCN(c2cnn(-c3ccccc3)c(=O)c2Cl)CC1)NC1CCS(=O)(=O)C1 (stereo unspecified)	-2	6	0	2	-5	2
COc1ccc(S(=O)(=O)N2CCC(C(=O)N[C@@H](C)C(=O)NCc3ccco3)CC2)cc1	6	-2	x	-4	-9	-4
O=C(NC1=C(Nc2ccc(Cl)cc2)C(=O)c2ccccc2C1=O)c1ccccc1	-2	-14	72*	27	3	21
O=C1Nc2ccccc2CCC1Sc1nnc(-c2ccc(Cl)cc2)s1 (stereo unspecified)	-3	17	-5	37	-28	20
Oc1ccccc1C1NN=C(c2ccccc2)S1 (stereo unspecified)	-21	-36	-10	56*	-182	-21
CCN(CC)C(=O)c1oc2ccc(S(=O)(=O)N3CC(C)CC(C)C3)cc2c1C (stereo unspecified)	8	91*	32	46	31	26
